SMILES strings stand for the structures. Values joined by “and” are separate entries in the source; they are usually repeats but may differ in a detail not shown here. Identical values can stand only once. Records with an inconclusive call do not appear. Active and inactive are the calls of the source. Unless noted, calls follow the shape of the dose curve; as a rule, active = well fitted curve in the direction sought with a large enough effect; inconclusive = small, poorly fitted or top-dose-only effect, or another doubt; inactive = no such curve, though single readings can be large; an effect the other way counts as inactive or inconclusive.

Experiment [1] in a line: NS1 protein of Zika virus - qHTS assay to identify small molecule inhibitors in human HEK 293 cells (AID 1347053). Also: nearly all actives have a fitted effect of over 55% in size. Also: potency is read from the fitted curve at half-maximal effect. In outline: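 Compound-treated (1 h pre-infection) HEK 293 cells infected with ZIKV MR766, MOI = 0.5; after 24 h at 37 C, NS1 read by TR-FRET; data normalized to uninfected and infected controls.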
For orientation: qHTS replaces the single test concentration by a dilution series.

Experiment [2] is described as follows: qHTS of pediatric cancer cell lines to identify multiple opportunities for drug repurposing: Primary screen for TC32 cells (AID 1347089). Also: nearly all actives have a fitted effect of over 60% in size. Also: potency is read from the fitted curve at half-maximal effect. In outline:
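qHTS, TC32, 48 h drug treatment, CellTiter-Glo luminescence as a proxy for metabolically active cells; primary top concentration 46 µM (MIPE 11-pt, NPC 8-pt); confirmatory 11-pt.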

The nature of experiment [3]: qHTS of pediatric cancer cell lines to identify multiple opportunities for drug repurposing: Primary screen for SJ-GBM2 cells (AID 1347091). Also: potency is read from the fitted curve at half-maximal effect. In outline:
(§1)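 Viability measured as metabolically active cells via CellTiter-Glo luminescence following 48 hours of compound exposure, 11-point dilutions in confirmatory testing. 500-1,000 cells/well plated 5 hours before dosing; controls were DMSO and 2.3 µM bortezomib.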

A short description of experiment [4]: qHTS of pediatric cancer cell lines to identify multiple opportunities for drug repurposing: Primary screen for A673 cells (AID 1347092). Also: nearly all actives have a fitted effect of over 45% in size. Also: potency is read from the fitted curve at half-maximal effect. Summed up: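 Luminescence from CellTiter-Glo, taken after 15 min at room temperature, served as the proxy for metabolically active cells following 48 h treatment. Both potency and efficacy were taken from curves fitted to the titration data.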

A short description of experiment [5]: qHTS of pediatric cancer cell lines to identify multiple opportunities for drug repurposing: Primary screen for SK-N-MC cells (AID 1347093). Also: potency is read from the fitted curve at half-maximal effect. Summed up: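 Metabolically active cells were quantified by ATP-dependent luminescence (CellTiter-Glo, 15 min at room temperature) following 48 h treatment. Cells had been plated at 500-1,000 per well and settled for 5 h beforehand.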

Experiment [6] is described as follows: qHTS of pediatric cancer cell lines to identify multiple opportunities for drug repurposing: Primary screen for NB-EBc1 cells (AID 1347095). Also: potency is read from the fitted curve at half-maximal effect. In outline: (§2)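 Readout: CellTiter-Glo luminescence, 48 h treatment. Controls DMSO (neutral) and bortezomib 2.3 µM final (positive). Potency and efficacy taken from primary-screen concentration-response curves.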
Experiment [7] can be described thus: qHTS of pediatric cancer cell lines to identify multiple opportunities for drug repurposing: Primary screen for U-2 OS cells (AID 1347096). Also: nearly all actives have a fitted effect of over 50% in size. In outline: (§3)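 Viability after 48 h compound treatment at 37C, 500-1,000 cells/well, read as ATP luminescence with CellTiter-Glo. Primary screens used 11-point (MIPE, 0.78 nM-46 µM) or 8-point (NPC, 0.59 nM-46 µM) final concentrations; follow-up screens used 11-point dilutions.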

Experiment [8] in a line: qHTS of pediatric cancer cell lines to identify multiple opportunities for drug repurposing: Primary screen for NB1643 cells (AID 1347099). Also: nearly all actives have a fitted effect of over 50% in size. Also: potency is read from the fitted curve at half-maximal effect. In outline:
as §2

Experiment [9] is described as follows: qHTS of pediatric cancer cell lines to identify multiple opportunities for drug repurposing: Primary screen for LAN-5 cells (AID 1347100). Also: potency is read from the fitted curve at half-maximal effect. In outline: as §3
Experiment [10] can be described thus: qHTS of pediatric cancer cell lines to identify multiple opportunities for drug repurposing: Primary screen for BT-12 cells (AID 1347101). Also: nearly all actives have a fitted effect of over 25% in size. Also: potency is read from the fitted curve at half-maximal effect. In outline: (§4)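 Cells (500-1,000/well) rested 5 h, then received compounds for 48 h; metabolically active cells were measured by CellTiter-Glo luminescence. Final concentrations spanned up to 46 µM (MIPE, 11-point) or 0.59 nM-46 µM (NPC, 8-point) in primary screens, 11-point in follow-ups.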

Experiment [11] can be described thus: qHTS of pediatric cancer cell lines to identify multiple opportunities for drug repurposing: Primary screen for Rh18 cells (AID 1347102). Also: nearly all actives have a fitted effect of over 65% in size. Also: potency is read from the fitted curve at half-maximal effect. In outline:
as §3

Experiment [12] in a line: qHTS of pediatric cancer cell lines to identify multiple opportunities for drug repurposing: Primary screen for OHS-50 cells (AID 1347103). Also: nearly all actives have a fitted effect of over 40% in size. Also: potency is read from the fitted curve at half-maximal effect. In outline: as §4
A short description of experiment [13]: qHTS of pediatric cancer cell lines to identify multiple opportunities for drug repurposing: Primary screen for Saos-2 cells (AID 1347097). Also: nearly all actives have a fitted effect of over 40% in size. Also: potency is read from the fitted curve at half-maximal effect. Summed up: as §2
The nature of experiment [14]: qHTS of pediatric cancer cell lines to identify multiple opportunities for drug repurposing: Primary screen for SK-N-SH cells (AID 1347098). Also: nearly all actives have a fitted effect of over 65% in size. Also: potency is read from the fitted curve at half-maximal effect. In outline:
as §4

Experiment [15] can be described thus: qHTS of pediatric cancer cell lines to identify multiple opportunities for drug repurposing: Primary screen for DAOY cells (AID 1347090). Also: nearly all actives have a fitted effect of over 55% in size. Also: potency is read from the fitted curve at half-maximal effect. Summed up:
as §1

Experiment [16] in a line: qHTS of pediatric cancer cell lines to identify multiple opportunities for drug repurposing: Primary screen for BT-37 cells (AID 1347094). Also: potency is read from the fitted curve at half-maximal effect. In outline: as §2
The target in experiment [17] is Tyrosine-protein phosphatase non-receptor type substrate 1 (Homo sapiens) + Leukocyte surface antigen CD47 (Homo sapiens) (UniProt P78324+Q08722). Description: CD47-SIRPalpha protein protein interaction - HTRF assay qHTS validation (AID 1347058; active = well fitted curve in the direction sought with a large enough effect in the signal ratio, not every such curve was filed as active; the % refers to the signal ratio; also: series mostly up to about 38 µM). Summed up: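 Soluble extracellular domains (6His-CD47, Avi-tag-biotinylated SIRPalpha) in PBS pH 7.4 with 0.05% IGEPAL CA-630. Compounds were preincubated 30 min at RT with CD47 and anti-His-Eu, then SIRPalpha and SAV-XL665 were added. TR-FRET 665/615 ratio.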
A general note: In TR-FRET formats the signal depends on donor and acceptor labels being close together.

Experiment [18] deals with Parathyroid hormone/parathyroid hormone-related peptide receptor (Homo sapiens) (UniProt Q03431). Nature of the experiment: qHTS for PTHR1 Agonists: Optimization Screen against the NCGC LOPAC library (AID 1347079).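 Also: GloSensor cAMP luminescence in HEK-293 GP2 cells expressing human PTHR1 with IBMX.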 In outline:
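HEK-293 GP2 cells, PTHR1 + GloSensor cAMP; 3000 cells/well, o/n. Luciferin + IBMX 0.5mM each (stock), 1 hr 37C. Cpd titration, 1 hr 37C. Lum after 15 min RT. Ctrl M-PTH(1-15) top 10uM.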

Tyrosine-protein phosphatase non-receptor type substrate 1 (Homo sapiens) + Leukocyte surface antigen CD47 (Homo sapiens), sequence (P78324 whole entry, looked up, the tested form may be a part): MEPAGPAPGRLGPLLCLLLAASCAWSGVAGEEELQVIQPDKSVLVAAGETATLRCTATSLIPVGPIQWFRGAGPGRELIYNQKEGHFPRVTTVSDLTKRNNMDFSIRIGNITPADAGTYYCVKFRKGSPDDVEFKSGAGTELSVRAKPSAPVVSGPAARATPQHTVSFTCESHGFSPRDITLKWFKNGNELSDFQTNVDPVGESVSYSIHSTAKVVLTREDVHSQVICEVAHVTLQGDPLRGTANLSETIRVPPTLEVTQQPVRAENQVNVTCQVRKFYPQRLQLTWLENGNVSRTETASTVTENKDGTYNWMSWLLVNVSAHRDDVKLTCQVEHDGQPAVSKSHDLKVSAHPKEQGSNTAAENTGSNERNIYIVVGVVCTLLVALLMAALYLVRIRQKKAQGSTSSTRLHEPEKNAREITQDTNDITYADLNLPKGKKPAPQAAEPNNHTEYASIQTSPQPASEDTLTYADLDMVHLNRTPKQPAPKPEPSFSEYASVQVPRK
Tyrosine-protein phosphatase non-receptor type substrate 1 (Homo sapiens) + Leukocyte surface antigen CD47 (Homo sapiens), sequence (Q08722 whole entry, looked up, the tested form may be a part): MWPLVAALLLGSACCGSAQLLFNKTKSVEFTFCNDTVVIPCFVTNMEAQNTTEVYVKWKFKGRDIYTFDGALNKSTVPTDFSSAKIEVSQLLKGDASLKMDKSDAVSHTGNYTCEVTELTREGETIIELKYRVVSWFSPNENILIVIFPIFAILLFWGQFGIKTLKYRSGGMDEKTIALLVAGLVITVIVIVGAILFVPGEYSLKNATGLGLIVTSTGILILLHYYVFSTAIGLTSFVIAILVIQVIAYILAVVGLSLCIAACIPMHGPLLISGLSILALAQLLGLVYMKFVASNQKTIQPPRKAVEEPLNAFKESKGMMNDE
Parathyroid hormone/parathyroid hormone-related peptide receptor (Homo sapiens), sequence (Q03431 whole entry, looked up): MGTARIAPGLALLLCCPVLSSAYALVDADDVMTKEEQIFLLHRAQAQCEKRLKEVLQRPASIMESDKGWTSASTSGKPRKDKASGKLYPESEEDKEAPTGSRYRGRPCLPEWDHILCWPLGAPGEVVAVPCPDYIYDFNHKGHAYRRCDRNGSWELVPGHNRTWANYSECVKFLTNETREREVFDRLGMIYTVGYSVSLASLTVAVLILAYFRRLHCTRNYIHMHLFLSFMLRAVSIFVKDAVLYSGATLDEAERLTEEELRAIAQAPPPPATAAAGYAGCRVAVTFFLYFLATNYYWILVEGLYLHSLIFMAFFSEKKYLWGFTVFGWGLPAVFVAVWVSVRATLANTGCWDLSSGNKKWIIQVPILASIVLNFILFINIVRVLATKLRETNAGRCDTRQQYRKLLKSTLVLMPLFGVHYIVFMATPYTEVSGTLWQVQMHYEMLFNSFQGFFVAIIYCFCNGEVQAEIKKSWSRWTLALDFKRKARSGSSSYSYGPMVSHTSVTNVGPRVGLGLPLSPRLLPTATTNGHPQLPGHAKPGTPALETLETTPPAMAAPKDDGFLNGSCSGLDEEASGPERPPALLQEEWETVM

Consider `CN(C(=O)c1ccc(F)cc1C(F)(F)F)C1CCN(c2nnc(-c3ccnn3C)c3ccccc23)CC1`, for which the Potency entry in experiment [1], in experiment [2], in experiment [3], in [6], in [7] and in experiment [9] was “inactive” throughout. Also, the Potency result in experiment [11] was “inactive”. The Potency is 11.8 µM (active) in [4]; 332 nM (active) in experiment [5]; 4.18 µM (active) in experiment [8]; 21.7 µM (active) in experiment [10]; 24.3 µM (active) in [12].
Turning to `CN[C@@H](C)C(=O)N[C@H]1CCCC[C@H]2CC[C@@H](C(=O)N[C@@H](c3ccccc3)c3cn(CCCCc4ccc(CCCCn5cc([C@@H](NC(=O)[C@@H]6CC[C@@H]7CCCC[C@H](NC(=O)[C@H](C)NC)C(=O)N76)c6ccccc6)nn5)cc4)nn3)N2C1=O`, the Potency result in experiment [1], in experiment [2], in experiment [3], in experiment [7] and in experiment [8] was “inactive” each time. In addition, the Potency was 6620 nM (active) in [5], 27.3 µM (active) in experiment [10] and 14.8 µM (active) in experiment [11].
In the case of `CCc1cc(Nc2nccc(-c3c(-c4ccc(OC)c(C(=O)Nc5c(F)cccc5F)c4)nc4ccccn34)n2)c(OC)cc1N1CCC(N2CCN(S(C)(=O)=O)CC2)CC1`, the Potency in experiment [1] was 26.4 µM (active); in experiment [13], 18.7 µM (active); in [14], 21.5 µM (active). Besides, the Potency entry in experiment [2], in experiment [3], in experiment [7], in experiment [8] and in experiment [11] was “inactive” in each case.
Regarding `Nc1nc2[nH]cc(CCc3ccc(C(=O)N[C@@H](CCC(=O)O)C(=O)O)cc3)c2c(=O)[nH]1`, the Potency entry in experiment [1], in experiment [15], in experiment [16], in experiment [7], in [14] and in experiment [8] was “inactive” in each case. In addition, the Potency result in experiment [9], in [10], in experiment [11] and in experiment [12] was “inactive” throughout. Further, the Potency was 4.66 µM (active) in [2], 132 nM (active) in [5] and 1.48 µM (active) in experiment [6].
`CCCS(=O)(=O)Nc1ccc(F)c(C(=O)c2c[nH]c3ncc(Cl)cc23)c1F`: the Potency result in [1] and in experiment [2] was “inactive” in each case. For the same compound, the Potency was 10.5 µM (active) in [3]; 18.7 µM (active) in [4]; 4180 nM (active) in experiment [5]; 11.8 µM (active) in experiment [13]; 19.2 µM (active) in experiment [14]; 20.9 µM (active) in experiment [8]. Further, in [12], the Potency was 13.7 µM (active).
As for `O=C(C1CC1)N1CC[C@@H](Cn2c(-c3ccc(-c4ccc5occc5c4)cc3)nc3cnccc32)C1`, the Potency result in experiment [2], in [15], in [4], in experiment [7], in experiment [13] and in experiment [14] was “inactive” throughout. In addition, the Potency result in experiment [8], in [11] and in [12] was “inactive” each time. Besides, the Potency in experiment [3] is 8.33 µM (active); in experiment [5], 18700 nM (active); in experiment [6], 13.2 µM (active).
As to `COc1ccc(C2=N[C@H](c3ccc(Cl)cc3)[C@H](c3ccc(Cl)cc3)N2C(=O)N2CCNC(=O)C2)c(OC(C)C)c1`, the Potency entry in [2] is “inactive”. Besides, the Potency was 23.5 µM (active) in experiment [15]; 14.8 µM (active) in [3]; 14.8 µM (active) in [4]; 2640 nM (active) in experiment [5]; 7.69 µM (active) in experiment [16]; 0.743 µM (active) in experiment [6]. Besides, the Potency in [8] was 2.64 µM (active); in [9], 2.35 µM (active); in [11] it was 5.26 µM (active).
For `Cc1c(CN2CCN(C(=O)C(C)C)CC2)sc2c(N3CCOCC3)nc(-c3cnc(N)nc3)nc12`, the Potency was 0.466 µM (active) in experiment [2]; 0.469 µM (active) in [15]; 0.132 µM (active) in experiment [3]; 0.469 µM (active) in [4]; 23.5 nM (active) in experiment [5]; 0.118 µM (active) in experiment [6]. Besides, the Potency in [13] is 0.332 µM (active); in experiment [14] it was 0.961 µM (active); in experiment [8], 6.62 µM (active); in [9], 0.662 µM (active); in experiment [10], 0.685 µM (active); in experiment [11] it was 0.264 µM (active). The Potency in [12] was 0.0343 µM (active).
Regarding `CCn1c(-c2nonc2N)nc2c(C#CC(C)(C)O)ncc(OC[C@H]3CCCNC3)c21`, the Potency entry in experiment [1], in experiment [7], in experiment [10] and in experiment [11] was “inactive” each time. The Potency in experiment [3] is 23.5 µM (active); in experiment [4], 11.8 µM (active); in experiment [5] it was 469 nM (active); in experiment [6] it was 18.7 µM (active); in experiment [8], 18.7 µM (active); in experiment [9], 5.26 µM (active).
In the case of `Cc1cc2c(C(C)C)c(O)c(O)c(C=O)c2c(O)c1-c1c(C)cc2c(C(C)C)c(O)c(O)c(C=O)c2c1O`, the outcome in experiment [17] and in experiment [18] was inactive. The Potency result in experiment [2] and in [7] was “inactive” each time. The Potency in experiment [15] was 21.1 µM (active) and 14.8 µM (active); in experiment [3] it was 4.22 µM (active) and 3.72 µM (active); in experiment [4] it was 23.5 µM (active); in experiment [5] it was 5.96 µM (active) and 9.35 µM (active); in experiment [16], 15.5 µM (active) and 24.3 µM (active); in [6], 3.76 µM (active) and 2.96 µM (active). The Potency was 8.41 µM (active) and 16.6 µM (active) in experiment [13]; 8.41 µM (active) and 7.43 µM (active) in experiment [8]; 3.35 µM (active) and 11.8 µM (active) in experiment [9]; 23.5 µM (active) in experiment [11]; 11 µM (active) and 19.3 µM (active) in experiment [12].
In the case of `CN(C)c1ccc(Nc2nc(N)n(C(=O)c3c(F)cccc3F)n2)cc1`, the Potency result in experiment [1] and in experiment [11] was “inactive” in each case. Besides, the Potency was 16.6 µM (active) in [3]; 2.35 µM (active) in experiment [4]; 469 nM (active) in experiment [5]; 16.6 µM (active) in experiment [13]; 3.83 µM (active) in experiment [14]; 11.8 µM (active) in experiment [8]. Also, the Potency in experiment [9] was 0.833 µM (active).
Take `COc1cccc2cc(-c3nc(C4CCC(C(=O)O)CC4)n4ncnc(N)c34)[nH]c12` (configuration not stated): the Potency entry in experiment [1], in [8] and in experiment [9] was “inactive” each time. Moreover, the Potency is 0.935 µM (active) in [3]; 23.5 nM (active) in [5]; 1.66 µM (active) in [6]; 0.344 µM (active) in experiment [10]; 0.109 µM (active) in [12].

(Values after PubChem BioAssay (NCATS).)
